# Laboratory results from PubChem BioAssay (EPA / NIEHS).
# The source made the active and inactive calls. How the source made its calls: active means hit-call score of the fitted dose curve at least 0.9, where 1 is the maximum; inactive means score below 0.9.
# Columns and labels:
# [1] = ATG_CRE_CIS: Attagene CIS-FACTORIAL HepG2 Assay for human cAMP Responsive Element (CRE) binding protein 3 (AID 2282926); conditions: HepG2 CRE cis-reporter, Attagene multiplexed mRNA; actives raise or lower the signal
# Procedure, shortened: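 We dosed HepG2 cells bearing multiple cis-promoter reporter units for 24 h and measured reporter mRNA by RT-PCR with capillary electrophoresis detection. Bidirectional concentration-response fitting used DMSO as negative control.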
# [2] = ATG_CMV_CIS: Attagene CIS-FACTORIAL HepG2 Assay for human CMV (Internal Marker) (AID 2282928); conditions: HepG2 CMV promoter reporter, transcription factor profiling; actives raise or lower the signal;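 further: endpoint acts as a background internal control marker rather than a target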
# Procedure, shortened: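 After transient transfection of HepG2 with reporter transcription units driven by cis-regulatory promoters, cells receive test chemical for 24 h. Labeled reporter amplicons, digested with HpaI, are sized and quantified by capillary electrophoresis against DMSO.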
# [3] = ATG_DR4_LXR_CIS: Attagene CIS-FACTORIAL HepG2 Assay for human Liver X Receptor (LXR), DR4 submotif (AID 2282929); conditions: HepG2 Attagene DR4 cis-reporter, mRNA transcription; actives raise or lower the signal
# Procedure, shortened: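 Total RNA from 24 h-treated, MRTU-transfected HepG2 cells underwent reverse transcription, PCR, fluorescent primer extension and restriction digestion before capillary electrophoresis. Both increases and decreases in reporter signal were fitted against DMSO.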
# [4] = ATG_AP_1_CIS: Attagene CIS-FACTORIAL HepG2 Assay for human Activator Protein 1 (AP-1) (AID 2282931); conditions: HepG2 Attagene cis-factorial AP-1 reporter mRNA; actives raise or lower the signal
# Procedure, shortened: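 HepG2, transient cis-reporter transfection; 24 h; readout RT-PCR/CE fluorescence; DMSO baseline, gain and loss fitted.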
# [5] = ATG_AP_2_CIS: Attagene CIS-FACTORIAL HepG2 Assay for human Activator Protein 2 (AP-2) (AID 2282932); conditions: HepG2 AP-2 cis-reporter, Attagene transcription factor profiling; actives raise or lower the signal
# Procedure, shortened: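 HepG2, transient MRTU transfection, cis-regulated reporters; 24 h compound exposure; RNA isolated, RT-PCR, 6-FAM labelling, HpaI digest, CE fluorescence. DMSO = negative control/baseline, bidirectional fit.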
# [6] = ATG_BRE_CIS: Attagene CIS-FACTORIAL HepG2 Assay for human Bone Morphogenetic Protein (BMP) Response Element (BRE) (AID 2282933); conditions: HepG2 BMP response element reporter, Attagene transcription factor profiling; actives raise or lower the signal
# Procedure, shortened: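 After a 24 h chemical treatment, transiently transfected HepG2 cells were lysed for RNA; reporter transcripts were quantified by fluorescent RT-PCR and capillary electrophoresis, normalised to DMSO.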
# [7] = ATG_E_Box_CIS: Attagene CIS-FACTORIAL HepG2 Assay for human Enhancer Box (E-box) (AID 2282936); conditions: HepG2 E-box cis-reporter transcription, actives raise or lower the signal
# Procedure, shortened: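 Cells: HepG2 (human liver), transient MRTU transfection. Exposure 24 h. RNA → oligo(dT) RT → PCR → 6-FAM label → HpaI → CE. Activity fitted both directions relative to DMSO.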
# [8] = ATG_M_61_CIS: Attagene CIS-FACTORIAL HepG2 Assay for M61 Transcription Factor (Internal Marker) (AID 2282937); conditions: HepG2 Attagene CIS-FACTORIAL M61 internal marker reporter; actives raise or lower the signal
# Procedure, shortened: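 Transfect HepG2 with MRTUs; dose 24 h; isolate RNA; reverse-transcribe with DNase I treatment; PCR-amplify, FAM-label and cut with HpaI for 2 h at 37 C; resolve by CE. Bidirectional fitting against DMSO.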
# [9] = ATG_EGR_CIS: Attagene CIS-FACTORIAL HepG2 Assay for human Early Growth Response 1 (EGR1) (AID 2282938); conditions: HepG2 Attagene CIS-FACTORIAL EGR reporter mRNA; actives raise or lower the signal
# Procedure, shortened: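 After a 24 h treatment of transiently transfected HepG2 cells, total RNA was reverse-transcribed and reporter sequences PCR-amplified, labelled and run on capillary electrophoresis. Reporters sit under cis-regulatory promoters sensing endogenous factors.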
# [10] = ATG_M_19_CIS: Attagene CIS-FACTORIAL HepG2 Assay for M19 Transcription Factor (Internal Marker) (AID 2282939); conditions: HepG2 Attagene CIS-FACTORIAL M19 internal marker reporter; actives raise or lower the signal
# Procedure, shortened: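 In this multiplexed cell assay, transiently transfected HepG2 reporter units report endogenous transcription-factor activity; after 24 hours of treatment, labelled reporter cDNA fragments are quantified by capillary electrophoresis and fitted bidirectionally against DMSO.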
# [11] = ATG_Ets_CIS: Attagene CIS-FACTORIAL HepG2 Assay for human Erythroblast Transformation Specific (ETS) (AID 2282941); conditions: HepG2 ETS cis-reporter transcription, actives raise or lower the signal
# Procedure, shortened: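 Human HepG2 hepatoma cells were transiently transfected with promoter-driven reporter constructs and treated for 24 hours. Reporter transcripts were quantified by RT-PCR with fluorescent primer extension; bidirectional curve fitting used DMSO as reference.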
# [12] = ATG_FoxO_CIS: Attagene CIS-FACTORIAL HepG2 Assay for human Forkhead box O (FoxO) (AID 2282943); conditions: HepG2 Attagene cis-reporter, FoxO element, mRNA; actives raise or lower the signal
# Procedure, shortened: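 HepG2, transient MRTU transfection (cis element, endogenous TFs). Dose 24 h. TriZol RNA → oligo(dT) RT → PCR → 6-FAM primer extension → HpaI cut → CE. Gain/loss vs DMSO.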
# [13] = ATG_ISRE_CIS: Attagene CIS-FACTORIAL HepG2 Assay for human Interferon Regulatory Factor 1 (IRF1) binding to an Interferon-Stimulated Response Element (ISRE) (AID 2282948); conditions: HepG2 ISRE cis-reporter (Attagene), mRNA transcription readout; actives raise or lower the signal
# Procedure, shortened: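 Cell-based cis-reporter assay; HepG2; 24 h exposure; reporter mRNA by RT-PCR plus capillary electrophoresis fluorescence; activity in either direction scored relative to DMSO.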
# [14] = ATG_M_06_CIS: Attagene CIS-FACTORIAL HepG2 Assay for M06 Transcription Factor (Internal Marker) (AID 2282950); conditions: HepG2 Attagene CIS-FACTORIAL M06 internal marker reporter; actives raise or lower the signal
# Procedure, shortened: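 One of many multiplexed endpoints: HepG2 reporter mRNA after 24 h dosing, detected by RT-PCR and capillary electrophoresis fluorescence; gain or loss of signal analysed against DMSO.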
# [15] = target: Paired box protein Pax-6 (Homo sapiens) (UniProt P26367); experiment: ATG_Pax6_CIS: Attagene CIS-FACTORIAL HepG2 Assay for human Paired Box 6 (PAX6) (AID 2282956); conditions: HepG2 CIS-FACTORIAL PAX6 reporter transcription, RNA readout; actives raise or lower the signal
# Chain of Paired box protein Pax-6 (Homo sapiens) (P26367 whole entry, looked up): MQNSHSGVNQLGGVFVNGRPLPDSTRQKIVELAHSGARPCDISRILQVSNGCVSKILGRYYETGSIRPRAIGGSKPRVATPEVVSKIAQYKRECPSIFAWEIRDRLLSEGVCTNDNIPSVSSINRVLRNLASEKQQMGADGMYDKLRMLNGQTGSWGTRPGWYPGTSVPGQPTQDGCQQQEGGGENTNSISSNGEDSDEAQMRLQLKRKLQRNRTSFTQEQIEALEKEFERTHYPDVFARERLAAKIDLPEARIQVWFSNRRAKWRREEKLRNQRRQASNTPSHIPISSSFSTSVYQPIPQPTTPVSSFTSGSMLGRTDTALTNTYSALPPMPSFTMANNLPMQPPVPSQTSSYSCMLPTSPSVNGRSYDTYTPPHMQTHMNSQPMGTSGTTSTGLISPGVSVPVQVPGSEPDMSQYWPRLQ
# Procedure, shortened: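 Multiplexed cis-reporter HepG2 system; 24 h treatment; reporter mRNA read by RT-PCR/CE fluorescence; bidirectional fit vs DMSO.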
# [16] = ATG_SREBP_CIS: Attagene CIS-FACTORIAL HepG2 Assay for human Sterol Regulatory Element Binding (SREBP) (AID 2282962); conditions: HepG2 Attagene cis-factorial SREBP reporter, mRNA; actives raise or lower the signal
# Procedure, shortened: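 mRNA induction of transfected cis-promoter reporters in HepG2 cells, 24 h post-dose. Detection: RT-PCR with 6-FAM-labelled products, HpaI digest, capillary electrophoresis. DMSO served as negative control and baseline.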
# [17] = ATG_TA_CIS: Attagene CIS-FACTORIAL HepG2 Assay for human TA Basal Promoter (AID 2282964); conditions: HepG2 Attagene CIS-factorial TA basal promoter reporter; actives raise or lower the signal
# Procedure, shortened: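 Transient MRTU transfection of HepG2 preceded 24 h compound exposure. Reporter mRNA levels were then read by RT-PCR with capillary electrophoresis, and this background-control endpoint was fitted bidirectionally to DMSO.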
# [18] = ATG_TCF_b_cat_CIS: Attagene CIS-FACTORIAL HepG2 Assay for human T-Cell-Factor with beta-catenin (TCF/b-cat) (AID 2282965); conditions: HepG2 TCF/beta-catenin cis-reporter transcription, actives raise or lower the signal
# Procedure, shortened: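 Endogenous transcription factor activity is captured through cis-promoter reporter constructs transiently introduced into human HepG2 liver cells. Induced reporter mRNA is measured after 24 h and fitted bidirectionally relative to DMSO.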
# [19] = ATG_TGFb_CIS: Attagene CIS-FACTORIAL HepG2 Assay for human Transforming Growth Factor (TGF) (AID 2282967); conditions: HepG2 Attagene CIS TGFb reporter, mRNA transcription; actives raise or lower the signal
# Procedure, shortened: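 After a 24-hour incubation with compound, transfected HepG2 cells were lysed for RNA; reporter cDNA was amplified, fluorescently end-labeled and separated by CE. DMSO served as baseline for bidirectional fits.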
# [20] = ATG_Oct_MLP_CIS: Attagene CIS-FACTORIAL HepG2 Assay for human Octamer-Binding Transcription Factor (Oct) (AID 2282993); conditions: HepG2 Attagene cis-factorial Oct reporter, mRNA; actives raise or lower the signal
# Procedure, shortened: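 Transfected HepG2 cells, 24 h treatment. Reporter mRNA quantified by RT-PCR–capillary electrophoresis; bidirectional fitting against DMSO.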
smiles,measurement,setting,value
CC1(C)S[C@@H]2[C@H](NC(=O)[C@H](N)c3ccccc3)C(=O)N2[C@H]1C(=O)O,outcome,[1],inactive
same,outcome,[2],inactive
same,outcome,[3],inactive
same,outcome,[4],inactive
same,outcome,[5],inactive
same,outcome,[6],inactive
same,outcome,[7],inactive
same,outcome,[8],inactive
same,outcome,[9],inactive
same,outcome,[10],inactive
same,outcome,[11],inactive
same,outcome,[12],inactive
same,outcome,[13],inactive
same,outcome,[14],inactive
same,outcome,[15],inactive
same,outcome,[16],inactive
same,outcome,[17],inactive
same,outcome,[18],inactive
same,outcome,[19],inactive
same,outcome,[20],inactive
NC(=O)c1ccc(N)cc1,outcome,[1],inactive
same,outcome,[2],inactive
same,outcome,[3],inactive
same,outcome,[4],inactive
same,outcome,[5],inactive
same,outcome,[6],inactive
same,outcome,[7],inactive
same,outcome,[8],inactive
same,outcome,[9],inactive
same,outcome,[10],inactive
same,outcome,[11],inactive
same,outcome,[12],inactive
same,outcome,[13],inactive
same,outcome,[14],inactive
same,outcome,[15],inactive
same,outcome,[16],inactive
same,outcome,[17],inactive
same,outcome,[18],inactive
same,outcome,[19],inactive
same,outcome,[20],inactive
NC(=O)c1ccc([N+](=O)[O-])cc1Cl,outcome,[1],inactive
same,outcome,[2],inactive
same,outcome,[3],inactive
same,outcome,[4],inactive
same,outcome,[5],inactive
same,outcome,[6],inactive
same,outcome,[7],inactive
same,outcome,[8],inactive
same,outcome,[9],inactive
same,outcome,[10],inactive
same,outcome,[11],inactive
same,outcome,[12],inactive
same,outcome,[13],inactive
same,outcome,[14],inactive
same,outcome,[15],inactive
same,outcome,[16],inactive
same,outcome,[17],inactive
same,outcome,[18],inactive
same,outcome,[19],inactive
same,outcome,[20],inactive
CCCCCC[C@@H](O)C/C=C\CCCCCCCC(=O)O,outcome,[1],inactive
same,outcome,[2],inactive
same,AC50,[3],70.4 µM (active)
same,AC50,[4],71.8 µM (active)
same,outcome,[5],inactive
same,AC50,[6],139 µM (active)
same,AC50,[7],170 µM (active)
same,outcome,[8],inactive
same,outcome,[9],inactive
same,outcome,[10],inactive
same,outcome,[11],inactive
same,AC50,[12],156 µM (active)
same,outcome,[13],inactive
same,outcome,[14],inactive
same,outcome,[15],inactive
same,outcome,[16],inactive
same,outcome,[17],inactive
same,AC50,[18],60.1 µM (active)
same,AC50,[19],115 µM (active)
same,outcome,[20],inactive
